Rows were chosen to be rich in hits. Some 1.3% of all compounds tested hit in one or more screens of this group.
LYPLA2 counter: counter-screen for PME1 inhibitors: inhibitors of human LYPLA2; recombinant LYPLA2, FP-Rh probe fluorescence polarization; inhibition, % at 5.9 µM; 0.38% of 320,000 active;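 active = inhibition above the screen-wide mean plus 3 SD, limit set per campaign, cut at about 26% in these data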
Target sequence (O95372 whole entry, looked up): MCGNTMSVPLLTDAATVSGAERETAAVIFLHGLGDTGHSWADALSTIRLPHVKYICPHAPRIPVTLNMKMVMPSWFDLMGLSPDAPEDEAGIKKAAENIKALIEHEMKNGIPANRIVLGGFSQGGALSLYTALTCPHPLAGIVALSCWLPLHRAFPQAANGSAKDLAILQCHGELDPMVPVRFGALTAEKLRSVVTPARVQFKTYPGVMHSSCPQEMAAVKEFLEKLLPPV
LYPLA1 counter: blocks human lysophospholipase 1, a PME1 counter-screen | inhibition, % at 5.9 µM | recombinant LYPLA1, FP-Rh probe fluorescence polarization | O75608 | 0.16% of 320,000 active;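 active = inhibition above the mean of all tested compounds plus 3 SD, set per campaign, cut at about 14% in these data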;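 note: inhibitors block serine hydrolase probe labeling of LYPLA1 so polarization falls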
PME-1 primary: blocks human protein phosphatase methylesterase 1; Q9Y570; recombinant PME-1, FP-Rh probe fluorescence polarization; inhibition, % at 5.9 µM; 0.53% of 320,000 active; AID 2130;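 active = inhibition above the campaign mean of all compounds plus 3 SD, cut at about 26% in these data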;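 note: competitive labeling of PME-1 active site by serine hydrolase directed probe; inhibitors block probe labeling so polarization falls and inhibition rises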
Target sequence (Q9Y570 whole entry, looked up): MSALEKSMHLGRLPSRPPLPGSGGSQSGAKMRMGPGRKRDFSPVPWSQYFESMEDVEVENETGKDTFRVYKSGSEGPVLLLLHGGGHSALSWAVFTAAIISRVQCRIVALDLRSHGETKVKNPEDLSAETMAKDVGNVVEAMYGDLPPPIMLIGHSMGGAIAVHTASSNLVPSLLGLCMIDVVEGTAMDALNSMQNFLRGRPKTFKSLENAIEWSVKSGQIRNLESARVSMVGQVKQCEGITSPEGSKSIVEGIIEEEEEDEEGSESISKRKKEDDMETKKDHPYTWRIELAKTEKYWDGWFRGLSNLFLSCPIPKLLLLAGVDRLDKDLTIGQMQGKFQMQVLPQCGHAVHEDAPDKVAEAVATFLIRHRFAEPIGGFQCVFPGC
PREPL inh: human PREPL enzyme inhibition; inhibition, % at 5.96 µM; 0.68% of 320,000 active; Q4J6C6; recombinant PREPL, fluorescence polarization activity-based probe; in the data active = inhibition above about 43%
Fam108B counter: Fam108B inhibition, counter-screen for RBBP9 inhibitors; recombinant Fam108B, FP-Rh probe fluorescence polarization; inhibition, % at 9.51 µM; 0.33% of 300,000 active;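 active = inhibition above the screen mean inhibition plus 3 SD, computed separately per campaign, cut at about 18% in these data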;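 note: inhibitors lower polarization as less probe binds the enzyme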
Fam108b inh conf: confirmation of mouse Fam108b serine hydrolase inhibitors. AID 1978. 44% of 930 active. shares compounds with Fam108B counter. inhibition, % at 9.51 µM. recombinant Fam108b, FP-Rh probe fluorescence polarization;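 active = inhibition above a limit from the primary screen, the mean over all compounds plus 3 SD, cut at about 19% in these data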;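 note: inhibitors free the probe so polarization falls as inhibition rises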
Fam108b ABPP HTS: mouse ABHD17B inhibition; shares compounds with Fam108B counter; recombinant Fam108b, gel-based ABPP, fluorophosphonate probe; inhibition, % at 20 µM; 44% of 260 active; in the data active = inhibition above about 40%
Numbers stand for hits; n = inactive; x = no result given.

SMILES	LYPLA2 counter	LYPLA1 counter	PME-1 primary	PREPL inh	Fam108B counter	Fam108b inh conf	others
Oc1ccc(C=NNc2ccnc3cc(Cl)ccc23)cc1O	x	x	x	x	x	x	Fam108b ABPP HTS=85
CC(C)N(Cc1ccccc1)C(=O)CN1C(=O)NC2(CCCC2)C1=O	n	n	n	n	x	x
N=C1/C(=C/c2cccn2CCOc2ccccc2)C(=O)N=C2SC=C(c3ccccc3)N12	n	n	n	n	19	n
CCCOc1ccc(C2Nc3cccc4cccc(c34)N2)cc1	n	n	49	n	25	n
CCOc1cccc(C(=O)N(Cc2cccc(F)c2)C2CCS(=O)(=O)C2)c1 (stereo not drawn)	n	n	n	n	n	x
O=C(NCCC(=O)N1CCC2(CC1)NCCc1[nH]cnc12)c1ccc(Br)cc1	n	n	n	n	n	x
Cc1cc(N/N=C/c2ccc(O)c(C)c2O)nc(-c2ccccc2O)n1	n	n	62	n	43	n
CCCCn1c(=O)nc2n(-c3ccc(C)cc3)c3ccccc3cc-2c1=O	n	n	n	n	n	x
O=C(COC(=O)/C=C/c1ccc([N+](=O)[O-])cc1)NC(c1ccccc1)c1ccccc1	n	n	n	n	n	x
COc1ccc(C2Nc3cccc4cccc(c34)N2)cc1Br	n	n	32	n	37	n
O=[N+]([O-])c1cccc(/C=C/c2ccc3cccc(O)c3n2)c1	n	n	n	n	n	x
COCCNC(=S)N=Nc1c(O)[nH]c2c(C)cc(C)cc12	n	n	n	n	n	x
Cc1cccc(NC(=S)N/N=C/c2c[nH]c3ccccc23)c1	n	n	39	n	22	n
CC1(CCc2ccccc2)NC(=O)N(CC(=O)N2CCCCCC2)C1=O (stereo not drawn)	n	n	n	n	n	x
Oc1ccc(Cl)cc1CNc1cccc2cccnc12	n	n	n	n	21	n
CN(CC(=O)Nc1ccc(Cl)cc1)c1ccc(S(=O)(=O)N2CCCCC2)cc1[N+](=O)[O-]	n	n	n	n	n	x
O=C(CCNc1ccc(Cc2ccncc2)cc1)c1ccc([N+](=O)[O-])cc1	n	n	n	n	n	x
O=C1CC2(CCN(C(=O)C3CC(=O)N(c4ccc(F)cc4)C3)CC2)Oc2ccccc21 (stereo not drawn)	n	n	n	n	n	x
Cc1ccc(-c2ccc(/C=C3\C(=O)ON=C3c3ccccc3)o2)c([N+](=O)[O-])c1	n	n	n	n	22	n
O=C1CCCC(O)=C1N=Nc1ccc(C(=O)O)cc1	n	n	n	n	25	20
CN(C)c1ccc(CN(C(=O)c2cccs2)C2CCS(=O)(=O)C2)cc1 (stereo not drawn)	n	n	n	n	n	x
CCCC1Nc2ccc(C(=O)O)cc2C2C=CCC12 (stereo not drawn)	n	n	n	n	25	n
COc1ccc(O)c(/C=N/NC(=S)Nc2cccc(S(=O)(=O)N(C)C)c2)c1	n	n	53	n	37	n
CNC(=O)COc1ncnc2sc(C)c(C)c12	n	n	n	n	n	x
N#C/C(=N\Nc1cccc([N+](=O)[O-])c1)C(=O)c1ccc(Br)cc1	n	n	29	n	27	26
SMILES	LYPLA2 counter	LYPLA1 counter	PME-1 primary	PREPL inh	Fam108B counter	Fam108b inh conf	others
O=C1CCCC(O)=C1N=Nc1ccc2c(c1)OCO2	n	n	n	n	n	x
Oc1ccc(C2Nc3cccc4cccc(c34)N2)c(O)c1	n	n	64	n	67	45	Fam108b ABPP HTS=65
O=C(CCn1cccn1)Nc1ccc2c(c1)OCO2	n	n	n	n	18	n
Cc1ccc(NC(=O)c2ccc(Nc3c([N+](=O)[O-])cc([N+](=O)[O-])cc3[N+](=O)[O-])cc2)cc1	n	n	36	n	22	n
NC(N)=N/N=C/c1cc([N+](=O)[O-])ccc1O	n	n	n	n	n	x
Cc1ccc(C)c(N2CCN(C(=O)c3cc4sccc4n3C)CC2)c1	n	n	n	n	n	x
Cc1nc2ccccc2n1CCC(=O)O	n	n	n	n	n	x
Nc1ccc(C#Cc2ccc3sc4ccccc4c(=O)c3c2)cc1	n	n	n	n	22	n
Cc1nc2scc(-c3ccccc3)c2c(=O)o1	n	n	n	n	34	61	Fam108b ABPP HTS=85
O=C1/C(=C/C=C/c2ccco2)SC(=S)N1NS(=O)(=O)c1ccccc1	n	n	n	n	53	n
O=c1[nH]c(CN2CCN(C/C=C/c3ccccc3)CC2)nc2ccccc12	n	n	n	n	n	x
COCCn1c(C)cc(/C=N/NC(=O)c2cc3ccccc3cc2O)c1C	n	n	n	n	x	x
CCCCC1=CC2=C(c3ccco3)C(=O)C(C)(OC(=O)c3ccc(OC)cc3)C(=O)C2=CN1c1ccccc1 (stereo not drawn)	n	n	n	n	n	x
O=C(Nc1ccccc1F)Nc1cccc2ccc(O)cc12	n	n	34	n	18	n
COc1cc2c(cc1NC(=O)Nc1ccccc1)oc1ccccc12	n	n	31	n	33	43	Fam108b ABPP HTS=90
Nc1ccc(O)cc1	n	n	50	n	64	n
CCN(CC)c1ccc(/C=N/NC(=O)c2cccc(S(=O)(=O)Nc3ccccc3OC)c2)c(O)c1	n	n	45	n	58	n
COc1ccc(-c2nc(-c3ccccc3)c(-c3cc([N+](=O)[O-])ccc3C)[nH]2)cc1O	n	n	39	n	28	n
COc1cc(-c2nc(-c3ccc4c(c3)-c3ccccc3S4(=O)=O)c(-c3ccccc3)[nH]2)cc(OC)c1OC	n	n	n	n	29	n
O=C(COC(=O)CCc1nc2ccccc2c(=O)[nH]1)NC(=O)NC1CCCC1	n	n	n	n	n	x
O=C(Nc1ccc(Cl)c(Cl)c1)Nc1ccccc1O	n	n	n	n	20	n
O=S(=O)(c1ccc(Cl)cc1)n1nnc2ccccc21	n	n	n	n	n	x
Cc1ccccc1C(=O)Nc1ccnn1C1CCN(C(=O)C2CCOC2)CC1 (stereo not drawn)	n	n	n	n	n	x
CC1CCCCN1CC(=O)c1c(N)n(Cc2ccccc2)c(=O)n(C)c1=O (stereo not drawn)	n	n	n	n	n	x
Cc1nc2ccccc2c(=O)n1N=C/C=C/c1ccccc1	x	x	x	x	x	x	Fam108b ABPP HTS=n
Oc1ccc(Nc2nc3ccccc3nc2Nc2ccc(O)cc2)cc1	n	n	33	n	45	n
Cc1c(Cl)cccc1NS(=O)(=O)c1ccc2c(c1)C1C=CCC1C(c1ccc(C(=O)O)cc1)N2 (stereo not drawn)	n	n	n	n	34	33	Fam108b ABPP HTS=n
COc1ccc(/C=N/Nc2nc(-c3cccnc3)nc3ccccc23)cc1OC	n	n	n	n	n	x

Source: PubChem BioAssay
